Activity calls are given as the source filed them. The calls were made as follows: active = hit-call score of the fitted dose curve at least 0.9, where 1 is the maximum; inactive = score below 0.9.

Read-out in the test: Human Leukocyte Antigen - DR isotype (HLADR), HLA-DRA (gene 3122)
The test can be described thus: BSK_3C_HLADR: BioMAP Diversity Plus: 3C Assay for Human Leukocyte Antigen - DR isotype (HLADR) Biomarker Activity (AID 2283019). To be noted: primary human endothelial cells (HUVEC); actives raise or lower the signal. The protocol: BSK_3C is a cell-based, multiplexed-readout assay that uses umbilical vein endothelium, a human vascular primary cell, with measurements taken at 24 hours after chemical dosing in a 96-well plate.BSK_3C_HLADR is an assay component measured in the BSK_3C assay. It measures HLA-DR antibody related to regulation of gene expression using ELISA technology.Data from the assay component BSK_3C_HLADR was analyzed into 1 assay endpoint. This assay endpoint, BSK_3C_HLADR, was analyzed with bidirectional fitting relative to DMSO as the negative control and baseline of activity. Using a type of binding reporter, gain or loss-of-signal activity can be used to understand changes in the signaling as they relate to the gene HLA-DRA. Furthermore, this assay endpoint can be referred to as a primary readout, because this assay has produced multiple assay endpoints where this one serves a signaling function. To generalize the intended target to other relatable targets, this assay endpoint is annotated to the cell adhesion molecules intended target family, where the subfamily is MHC Class II.
The levels of cell surface (or secreted, indicated by the prefix "s") biomarker endpoints were measured by ELISA. Overt cytotoxicity to cells in confluent adherent cultures (all systems other than the BT system) was assessed by measuring total protein levels using sulforhodamine B (SRB) staining in parallel cultures at the time of biomarker measurements, indicated as SRB endpoints. For proliferation assays for adherent cell types, individual cell types are cultured at sub-confluence and relative cell numbers quantified by SRB staining at time points optimized for each system (48 h: 3C and CASM3C systems; 72 h: BT and HDF3CGF systems; 96 h: SAg system). SRB was performed by staining cells with 0.1% SRB after fixation with 10% TCA and reading wells at 560 nm.Viability and proliferation of PBMC (T cells) was quantified by Alamar Blue reduction for the SAg and BT systems. For PBMC viability (referred to as PBMC Cytotoxicity within the assay endpoint names), cells were plated (75,000/well in a 96-well plate) and then chemical samples added for 1 h before addition of activators, SEB and TSST-1 (20 ng/mL final concentration each). Cells were incubated for 90 h. Then, Alamar Blue (20 uL/well) (Invitrogen, Cat DAL1100) was added for 6 h, and the plates were read with a fluorescence microplate reader at 546/580 nm (excitation/emission). For PBMC proliferation, cells were plated and activated as above but incubated for only 16 h prior to addition of Alamar Blue. Plates were read after 6 h.
`CCCCCCCCCC[N+](C)(C)[O-]`: the result was inactive.
On to `NC=O`, for which the outcome was inactive.
With `Cc1ccc(-c2cc(C(F)(F)F)nn2-c2ccc(S(N)(=O)=O)cc2)cc1`, the concentration at half-maximal activity (AC50) is 31 µM (active).
For `CCCCCCCC(=O)OC`, the result was inactive.
On the same count and under the same terms, the result for `O=C1O[C@H]([C@H](O)CO)C(O)=C1O` reads “inactive”; that for `CC1(C)C(=O)NC(=O)N1CO`, “inactive”; that for `CCCCc1nc2cccnc2n1Cc1ccc(-c2ccccc2-c2nnn[nH]2)cc1`, “inactive”.
For the molecule `NC1CCCCC1`, the outcome was inactive.
Consider `CC(N)=O`, for which the result was inactive.
In the case of `CC(=O)O[C@]1(C(C)=O)CC[C@H]2[C@@H]3C=C(Cl)C4=CC(=O)[C@@H]5C[C@@H]5[C@]4(C)[C@H]3CC[C@@]21C`, the AC50 is 33.4 µM (active).
Regarding `O=C(O)c1[nH]n(-c2ccc(S(=O)(=O)O)cc2)c(=O)c1N=Nc1ccc(S(=O)(=O)O)cc1`, the outcome was inactive.
Turning to `Cc1cc(SC2=C(O)C[C@@](CCc3ccc(N)cc3)(C(C)C)OC2=O)c(C(C)(C)C)cc1CO`, the result was inactive.
Consider `OCC(CO)n1cnc(-c2ccc(F)cc2)c1-c1ccnc(Oc2ccccc2)n1`, for which the concentration at half-maximal activity (AC50) is 0.254 µM (active).
Consider `Cc1occc(=O)c1O`, for which the result was inactive.
For the molecule `CN(C)CCCN(C)CCCN(C)C`, the result was inactive.
As to `O=C(N[C@@H](c1ccccc1)[C@@H]1CCCCN1)c1cccc(C(F)(F)F)c1Cl`, the concentration at half-maximal activity (AC50) is 29.2 µM (active).
On the same count and under the same terms, the result for `CCCCC(CC)COP(=O)(OCC(CC)CCCC)OCC(CC)CCCC` (stereo not given) reads 20 µM (active).
Take `O=Cc1ccccc1C=O`: the outcome was inactive.
Take `O=[Si]=O`: the result was inactive.
As to `CC(C)(C)c1ccccc1`, the outcome was inactive.
On to `NC(=Nc1ccccc1)Nc1ccccc1`, for which the outcome was inactive.
On the same count and under the same terms, the result for `N[C@@H](Cc1c[nH]c2ccccc12)C(=O)O` reads “inactive”.
On to `CCCCCCC(C=O)=Cc1ccccc1`, for which the concentration at half-maximal activity (AC50) was 36.7 µM (active).
Turning to `Cn1cnc2c1c(=O)[nH]c(=O)n2C`, the result was inactive.
With `C=CCc1ccc(OC)c(OC)c1`, the outcome was inactive.
With `CCN(CC)CCOc1ccc(C(=C(Cl)c2ccccc2)c2ccccc2)cc1`, the concentration at half-maximal activity (AC50) is 7.41 µM (active).
Take `COc1ccc(C(=O)Nc2nc3ccccc3c(NCc3ccccc3)c2C#N)cc1`: the outcome was inactive.
Consider `CO[C@@H]1COCC[C@@H]1N[C@@H]1CC[C@@](C(=O)N2CCc3ncc(C(F)(F)F)cc3C2)(C(C)C)C1`, for which the result was inactive.
Same read-out and setting: the same measure for `CC(=O)O`: “inactive”.
Regarding `Oc1ccc(O)cc1`, the concentration at half-maximal activity (AC50) is 23.5 µM (active).
For `O=C(O)c1cccnc1`, the result was inactive.
In the case of `CC(C)OC(=O)C(C)(C)Oc1ccc(C(=O)c2ccc(Cl)cc2)cc1`, the AC50 is 14.2 µM (active).
As for `O=C(Oc1ccccc1)c1cccc(C(=O)Oc2ccccc2)c1`, the result was inactive.
In the case of `CCCCCCCCCCCCCCCCO`, the outcome was inactive.
In the case of `CC(=O)S[C@H](C(=O)N[C@H]1Cc2ccccc2[C@H]2CCC[C@@H](C(=O)O)N2C1=O)C(C)C`, the outcome was inactive.
For `NCCOCCOCCN`, the outcome was inactive.
`CCCC(=O)O`: the outcome was inactive.
Turning to `CCOCCOCCO`, the result was inactive.
Consider `CC(=O)OCC(COC(C)=O)OC(C)=O`, for which the result was inactive.
`CN(C)C(=O)NC1(c2ccccc2)CCN(CC[C@@]2(c3ccc(F)c(F)c3)CN(C(=O)c3ccccc3)CCO2)CC1`: the result was inactive.

The values are drawn from PubChem BioAssay (EPA / NIEHS).
